Sampled rows, rich in hits. Any-hit rate of the full collection: about 1.7%.
LDHA inh: qHTS assay for inhibitors of human lactate dehydrogenase; L-lactate dehydrogenase A chain (Homo sapiens), P00338; purified LDHA, NADH/diaphorase-resazurin fluorescence; hits give low values; AID 1347041, 2019; 0.15% of 480,000 active; activity change, % (values are at about 110 or 230 µM); in the data active means activity change below about -30%; inconclusive means mostly about -25% to -30%;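 further: plate controls were DMSO wells for no effect and wells without enzyme for full effect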
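Human LDH5 (2 nM) was incubated with 0.06 mM NADH and 0.2 mM pyruvate for 5 min at room temperature in Tris pH 7.4. Remaining NADH was coupled through diaphorase/resazurin, and resorufin fluorescence was read at 0 and 20 min.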
IDH1 R132H inh: qHTS for Inhibitors of mutant isocitrate dehydrogenase 1 (IDH1): qHTS; IDH1-R132H enzyme, NADPH consumption, diaphorase/resazurin fluorescence; AID 602179, 2012; Isocitrate dehydrogenase [NADP] cytoplasmic (Homo sapiens), O75874; Potency, µM (doses to about 76.6 µM), for inactives: at the top dose activity change, negative = inhibition, actives largely listed as inhibitors; 0.093% of 390,000 active; further: potency means the concentration at half of the fitted maximal effect; on the % scale 0 is the no-effect control and ±100 the full control effect; nearly all actives have a fitted effect of over 65% in size
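IDH1-R132H (0.5 ug/mL dispensed) in pH 7.5 Tris buffer was preincubated 30 min with compound, then given a substrate mix of 0.016 mM NADPH and 2 mM alpha-KG for 80 min at room temperature; remaining NADPH was read by diaphorase/resazurin fluorescence.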
GLP1R ag: qHTS of GLP-1 Receptor Agonists | Glucagon-like peptide 1 receptor (Homo sapiens), P43220 | Potency, µM (highest dose often 45.6 µM), for the others: at the top dose activation, actives largely listed as activators | 0.007% of 380,000 active | HEK293 GLP-1R CRE-luciferase, luminescence, 4-6 h; cells express a hypersensitive GLP-1R form; further: potency means the concentration at half of the fitted maximal effect; % of control where 0% means no effect
PTHR1 agonist: qHTS for PTHR1 Agonists: Primary Screen; Parathyroid hormone/parathyroid hormone-related peptide receptor (Homo sapiens), Q03431; HEK293 GP2 PTHR1 cells, GloSensor cAMP luminescence, 1 h; Potency, µM (highest dose often 115 µM), inactives show at the top dose activation, most hits filed as activators; AID 743266, 2014; 0.075% of 410,000 active; further: potency means the concentration at half of the fitted maximal effect; nearly all actives have a fitted effect of over 55% in size
Target sequence (Q03431 whole entry, looked up): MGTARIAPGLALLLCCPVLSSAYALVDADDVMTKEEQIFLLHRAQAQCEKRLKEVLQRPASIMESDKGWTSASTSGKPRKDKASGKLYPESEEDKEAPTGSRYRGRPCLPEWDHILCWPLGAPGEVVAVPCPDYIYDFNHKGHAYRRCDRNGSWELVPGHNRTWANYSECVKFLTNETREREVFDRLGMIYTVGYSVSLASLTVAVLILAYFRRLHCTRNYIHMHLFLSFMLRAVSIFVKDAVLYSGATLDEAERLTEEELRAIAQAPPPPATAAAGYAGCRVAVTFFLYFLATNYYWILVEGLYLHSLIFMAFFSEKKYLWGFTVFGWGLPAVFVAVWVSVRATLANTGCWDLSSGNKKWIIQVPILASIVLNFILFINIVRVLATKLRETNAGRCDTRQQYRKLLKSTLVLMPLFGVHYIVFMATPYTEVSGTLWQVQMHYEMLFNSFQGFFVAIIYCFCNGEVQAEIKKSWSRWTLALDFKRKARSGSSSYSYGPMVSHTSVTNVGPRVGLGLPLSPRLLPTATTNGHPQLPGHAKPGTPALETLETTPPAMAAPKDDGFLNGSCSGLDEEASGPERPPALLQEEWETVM
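HEK-293-derived GP2 cells expressing PTHR1 and a GloSensor cAMP reporter, 3,000/well, plated overnight, given luciferin plus IBMX (each 0.5 mM as added) for 1 h at 37 °C, then compound for 1 h at 37 °C. Luminescence was read after 15 min at room temperature.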
GLP-1R inv ag: qHTS of GLP-1 Receptor Inverse Agonists (Inhibition Mode); HEK293 GLP-1R CRE-luciferase, luminescence, 24 h; GLP-1R form is constitutively active; AID 624417, 2012; Potency, µM (series often up to 38.3 µM), without a hit: at the top dose activity change, negative = inhibition, actives largely listed as inhibitors; 1.6% of 410,000 active; further: potency means the concentration at half of the fitted maximal effect; on the % scale 0 is the no-effect control and ±100 the full control effect; nearly all actives have a fitted effect of over 55% in size
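Using stably transfected HEK293 (constitutively active GLP-1R, cAMP-luciferase reporter), compounds were incubated 24 hr and luciferase measured by luminescence.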
HEK293 tox: qHTS of GLP-1 Receptor Inverse Agonists: Cytotox Screen; HEK293 cAMP-luciferase reporter cells, luminescence, 24 h; 0.13% of 410,000 active; Potency, µM (highest dose often 38.3 µM), inactives show at the highest dose activity change, negative = inhibition, actives largely listed as inhibitors;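 further: loss of luciferase light is scored as toxicity; potency means the concentration at half of the fitted maximal effect; on the % scale 0 is the no-effect control and ±100 the full control effect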
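Step one: seed cells (200 cells/uL, DMEM with 10% Nu serum, 1% pen-strep). Step two: 12-hour incubation at 37 deg C. Step three: pin 23 nL compound, incubate 24 hr. Step four: add luciferase reagent, read luminescence 12 min later.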
Starred values were filed as active, the others as inactive; [ ] = remark or other dose. Unless noted, the call rests on the fitted dose curve; in most records, active means well fitted curve in the direction sought with a large enough effect; inconclusive means small, poorly fitted or top-dose-only effect, or another doubt; inactive means no such curve, though single readings can be large; an effect the other way counts as inactive or inconclusive.

Cc1cc(SCC(=O)NCC(c2cccs2)N2CCOCC2)c(C)cc1Br (stereo unspecified) was read as LDHA inh -2.4, IDH1 R132H inh 4.0%, GLP1R ag 0.3%, PTHR1 agonist -45.6%, GLP-1R inv ag 11.2µM* and HEK293 tox 1.2%.
Screening COc1cc(NC(=O)C(c2ccccc2)c2ccccc2)c(C(=O)O)cc1OC returned LDHA inh -0.3, IDH1 R132H inh -4.7%, GLP1R ag 10.2%, PTHR1 agonist -6.9%, GLP-1R inv ag 23.3% and HEK293 tox 1.1%.
COc1cc(-c2nnc(SCC(=O)N3c4ccccc4Sc4ccccc43)o2)cc(OC)c1OC was read as LDHA inh -4.5, IDH1 R132H inh 3.0%, GLP1R ag -3.4%, PTHR1 agonist -12.7%[57.5 µM], GLP-1R inv ag 1.26µM* and HEK293 tox -14.5%.
`COc1ccc(C(C)C)cc1S(=O)(=O)NCCc1c(C)[nH]c2c(Cl)cccc12` gave LDHA inh -2.1, PTHR1 agonist inactive, GLP-1R inv ag inconclusive and HEK293 tox -26.7%.
`Cc1c(C(=O)N(Cc2ccccc2)C(C)C)cnn1-c1ccccc1` gave LDHA inh -0.5, IDH1 R132H inh 4.4%, GLP1R ag 12.4%, PTHR1 agonist -22.8%, GLP-1R inv ag inconclusive and HEK293 tox -15.9%.
For O=C(c1ccc(OC2CCN(CCc3ccccc3)CC2)cc1)N1CCCCC1CCCO (stereo unspecified) the results were LDHA inh -12.6, IDH1 R132H inh -2.4%, GLP1R ag -4.5%, PTHR1 agonist inactive, GLP-1R inv ag 11.2µM* and HEK293 tox -9.8%.
For Cc1ccc(CN2CCN(c3nc4c(c(=O)[nH]c(=O)n4C)n3Cc3ccc(C)cc3)CC2)cc1 the results were LDHA inh 0.7.
For COc1ccccc1C(=O)Oc1c(Cl)cc(C#N)cc1OC the results were LDHA inh 2.0.
O=C(CC(O)(CC(=O)OCc1ccccc1)C(=O)OCc1ccccc1)OCc1ccccc1 was read as LDHA inh 0.9, IDH1 R132H inh 6.4%, GLP1R ag 8.8%, PTHR1 agonist -5.4%, GLP-1R inv ag 8.91µM* and HEK293 tox -0.8%.
For CCCOC(=O)c1ccc(Oc2c(-c3ccc(OC)cc3O)n[nH]c2C)cc1 the results were LDHA inh -2.8, IDH1 R132H inh -6.1%, GLP1R ag -23.3%, PTHR1 agonist inactive, GLP-1R inv ag 8.91µM* and HEK293 tox inconclusive.
`CCC[C@@H]1CCCO[C@@](C(=O)NCc2ccccn2)(C(F)(F)F)C1` gave LDHA inh -1.2, IDH1 R132H inh 6.3%, GLP1R ag -3.3%, PTHR1 agonist -2.5%, GLP-1R inv ag inconclusive and HEK293 tox 4.4%.
Screening O=C(Nc1ccncc1)Nc1cccc(C(F)(F)F)c1 returned LDHA inh -4.6, IDH1 R132H inh -5.8%, GLP1R ag -3.2%, PTHR1 agonist inactive, GLP-1R inv ag 10µM* and HEK293 tox -16.0%.
O=c1cnn(Cc2ccc(Cl)c(Cl)c2)c2ccccc12 was read as LDHA inh -2.9, IDH1 R132H inh -7.6%, GLP1R ag 14.9%, PTHR1 agonist -24.3%, GLP-1R inv ag inconclusive and HEK293 tox inconclusive.
`Cc1ccc(C(=O)NCC(c2ccco2)N2CCc3ccccc3C2)cc1C` (stereo unspecified) gave LDHA inh -4.7, IDH1 R132H inh 2.7%, GLP1R ag -2.7%, PTHR1 agonist -27.4%, GLP-1R inv ag 11.2µM* and HEK293 tox -4.5%.
CCOc1ccc(NS(=O)(=O)c2cccc(C(=O)N3CCN(C/C=C/c4ccccc4)CC3)c2)cc1 was read as LDHA inh -0.6, IDH1 R132H inh -4.1%, GLP1R ag -10.7%, PTHR1 agonist -47.5%, GLP-1R inv ag 10µM* and HEK293 tox -29.1%.
CCOc1ccccc1C(=O)N1CCN(c2cccc(Cl)c2)CC1 was read as LDHA inh -2.9, IDH1 R132H inh 16.6%, GLP1R ag 13.0%, PTHR1 agonist inactive, GLP-1R inv ag 0.0% and HEK293 tox -39.1%.
For C/C(=N\NC(=O)c1ccc(Cl)c(Cl)c1)c1ccc(Br)s1 the results were LDHA inh -3.6, IDH1 R132H inh 3.8%, GLP1R ag -10.9%, PTHR1 agonist -22.8%, GLP-1R inv ag 13.5% and HEK293 tox 13.2%[1.53 µM].
CC(=O)Nc1cccc(-c2cnc(N)c(C(=O)c3cccnc3)n2)c1 was read as LDHA inh -0.6, IDH1 R132H inh 1.1%, GLP1R ag -18.3%, PTHR1 agonist 19.6%, GLP-1R inv ag inconclusive and HEK293 tox -8.8%.
`CCCCCCSc1ccc([C@H]2N[C@@](C)(C(=O)OC)[C@H]3C(=O)N(CC)C(=O)[C@@H]23)cc1` gave LDHA inh 2.7, IDH1 R132H inh 3.1%, GLP1R ag 25.0%, PTHR1 agonist -21.3%, GLP-1R inv ag 10µM* and HEK293 tox 0.0%.
Screening COc1ccc(C(C(=O)Nc2ccc3c(c2)OCO3)N(C)C(=O)Cc2c[nH]c3ccccc23)cc1 (stereo unspecified) returned LDHA inh 3.2, IDH1 R132H inh 0.2%, GLP1R ag 6.9%, PTHR1 agonist -7.6%, GLP-1R inv ag 2.24µM* and HEK293 tox -9.0%.
For Cc1[nH]c2ccccc2c1-c1csc(NC(=O)C2CCC2)n1 the results were LDHA inh 6.6.
`Cc1ccc(S(=O)(=O)N(CC(=O)N2CCN(C(=O)c3ccccc3)CC2)Cc2ccco2)cc1` gave LDHA inh -6.5.
For CC1CCCC2(C1)NC(=S)N(c1ccccc1)N2 (stereo unspecified) the results were LDHA inh 5.7, IDH1 R132H inh 1.2%, GLP1R ag 2.5%, PTHR1 agonist -12.4%, GLP-1R inv ag 5.01µM* and HEK293 tox -31.3%.
Screening Cc1[nH]c(=O)[nH]c(=O)c1S(=O)(=O)Nc1ccc(Cl)c(Cl)c1 returned LDHA inh 1.3.
Screening O=C(NCCc1ccc([N+](=O)[O-])cc1)c1ccccc1 returned LDHA inh -3.6, IDH1 R132H inh 1.7%, GLP1R ag -4.2%, PTHR1 agonist inactive, GLP-1R inv ag 4.3% and HEK293 tox 0.8%.
For COc1ccc(N=N/C(=C\O)C(=O)c2cccs2)cc1 the results were LDHA inh -0.6, IDH1 R132H inh 2.1%, GLP1R ag 12.4%, PTHR1 agonist -13.3%, GLP-1R inv ag inconclusive and HEK293 tox -20.5%.

Bioassay records: PubChem BioAssay, National Center for Advancing Translational Sciences (NCATS)
